Measured values published in PubChem BioAssay (NCI).
About 83,000 compounds went through this panel and 20% of them were active in at least one assay; those are over-represented in the sample as a whole.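 Testing used 96-well plates and a 48-hour single-concentration exposure. Example: -40 means 40% of the starting cells died.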 A number with no mark means an inactive call. Active and inactive are the calls of the source. Rule for the calls: active = growth percent below 10; inactive = the rest.

Experiments:
Experiment in all cases: NCI-60 one-dose screen, 48 h (100 = growth as untreated, 0 = no growth, -100 = all killed)
NCI-H23 lung = conditions: 10 µM unless noted
NCI-H226 lung = conditions: 10 µM unless noted
NCI-H322M lung = conditions: 10 µM unless noted
HOP-62 NSCLC = conditions: 10 µM unless noted
NCI-H460 lung = conditions: 10 µM unless noted
HOP-92 NSCLC = conditions: 10 µM unless noted
NCI-H522 lung = conditions: 10 µM
786-0 renal = conditions: 10 µM unless noted
COLO 205 colon = conditions: 10 µM unless noted

Structure (SMILES)	growth (NCI-H23 lung)	growth (NCI-H226 lung)	growth (NCI-H322M lung)	growth (HOP-62 NSCLC)	growth (NCI-H460 lung)	growth (HOP-92 NSCLC)	growth (NCI-H522 lung)	growth (786-0 renal)	growth (COLO 205 colon)
COc1cc(/C=C2\SC(N3CCCCC3)=NC2=O)ccc1OCCCCCCOc1ccc(/C=C2\SC(N3CCCCC3)=NC2=O)cc1OC	5.35% (active)	-20.1% (active)	48.3%	6.62% (active)	-45.4% (active)	32.2%	-11.5% (active)	50.5%	0.374% (active)
COc1cc2c(cc1OC)C(=O)/C(=C/c1cccc(OCC(=O)c3ccccc3)c1)C2	90.8%	86.1%	75%	105%	90.4%	40.9%	48.3%	91.2%	119%
CC(=O)Nc1ccc(C(=O)COc2cccc(/C=C3\CCc4ccccc4C3=O)c2)cc1	84.4%	70.7%	105%	104%	97.1%	70.8%	63.1%	92.9%	130%
O=C(NCCCl)NCCN1c2nc3ccccc3cc2Sc2cc3ccccc3nc21	39.1%	63.5%	107%	51.7%	26%	-5.57% (active)	55.4%	57.9%	73.8%
Nc1nc(SCc2cccnc2)c2ncn(C3OC(CO)C(O)C3O)c2n1 (stereo not given)	97.9%	94.9%	108%	85.7%	96.6%	78.1%	102%	103%	114%
CCSc1ncc(Br)c(Sc2nc(N)nc3nc[nH]c23)n1	37.9%	65.4%	89.1%	31.8%	46.6%	31.6%	59%	33.6%	110%
Cc1ccc(/C=C/C(=O)c2ccc(F)cc2)s1	85%	85.1%	94.2%	103%	80.6%	64%	62.8%	76.7%	108%
C[N+]1(C)C2CC[C@@H]1CC(OC(=O)C(O)c1ccccc1)C2 (stereo not given in full)	95.9%	84.7%	97.8%	117%	119%	91.4%	110%	104%	129%
Cc1ccc(C2=NNC(c3sc(Cl)nc3Cl)C2)cc1 (stereo not given)	91%	84.7%	83.2%	107%	104%	115%	18.1%	106%	99.8%
CSc1nc2nc3c(c(-c4ccc(C)cc4)c2c(=O)[nH]1)CN(C)C/C3=C\c1ccc(C)cc1	88.4%	102%	103%	115%	111%	97.3%	93.2%	111%	121%
Cc1onc(-c2ccccc2Cl)c1C(=O)N[C@@H]1C(=O)N2[C@@H]1SC(C)(C)[C@@H]2C(=O)O	112%	99.2%	104%	97.1%	112%	110%	96.1%	99%	109%
CC(=O)c1ccccc1NC(=O)C(C)(c1ccccc1)c1ccccc1	82.7%	91%	89.3%	40.4%	106%	86.4%	77.3%	92.5%	114%
c1ccc(N2c3nc4ccccc4cc3Sc3cc4ccccc4nc32)nc1	93.7%	84.9%	83.6%	90.8%	111%	39%	98.1%	92.9%	141%
O=C(N/N=C/c1ccc(Cl)cc1Cl)c1ccccc1Nc1cccc(C(F)(F)F)c1	70.5%	50%	86.2%	57.9%	104%	-0.368% (active)	67%	74.9%	109%
O=Cc1ccccc1C(=O)O	100%	100%	96.7%	96.7%	99.5%	101%	96.7%	97.4%	112%
CCN1CC2=C(Nc3nc(SC)[nH]c(=O)c3C2c2cc(OC)c(OC)c(OC)c2)/C(=C/c2cc(OC)c(OC)c(OC)c2)C1 (stereo not given)	99.2%	98.5%	95.2%	104%	106%	81.6%	81.2%	96.9%	113%
N#Cc1c(-c2ccc(F)cc2)n2c(nc1=O)SC(=O)C2=O	98.6%	87.2%	104%	120%	101%	96.6%	103%	100%	134%
Cc1ccc(-c2csc(N)n2)cc1	102%	97.4%	107%	110%	102%	70.7%	98.8%	98.3%	115%
O=CN1N=C(c2ccc(Nc3ccnc4cc(Cl)ccc34)cc2)CC1c1ccc(Cl)cc1 (stereo not given)	39.2%	52.6%	44.1%	33.8%	6.99% (active)	49.5%	26.9%	27.9%	12.1%
N=C1c2nc3n(c2C(=O)c2nc4n(c21)CCCCC4)CCCCC3	97.3%	98.3%	110%	122%	92.6%	126%	90.9%	120%	
O=C(c1ccc(Cl)cc1)c1ccc(Cl)cc1	104%	100%	115%	98.8%	107%	101%	85.2%	114%	117%
Cc1ccc(-c2cc(-c3ccccc3)n(-c3ccccc3)n2)cc1	95.9%	97.9%	97.3%	-2.85% (active)	104%	108%	79%	92.9%	112%
C[C@H]1C(=O)N2c3ccccc3[C@@]3(O)C[C@@H](n4cnc5ccccc5c4=O)C(=O)N1[C@@H]23	106%	98.1%	109%	97.4%	107%	102%	92.5%	102%	110%
Oc1c(Cl)cc(Cl)c(Cl)c1Cc1c(O)c(Cl)cc(Cl)c1Cl	-0.673% (active)	18%	-1.98% (active)	21.5%	5.9% (active)	-21.7% (active)	-3.33% (active)	12.2%	70.3%
O[N+]1=CC=CCC1=S.On1ccccc1=S.[Zn]	-53.1% (active)	-85.9% (active)	-87.3% (active)	-86.8% (active)	-70.5% (active)	-64.5% (active)	-92.4% (active)	-74.2% (active)	-74.9% (active)
CC[n+]1c(/C=C/c2ccc(N3CCCC3)cc2)cccc1/C=C/c1ccc(N2CCCC2)cc1	-67.9% (active)	-65.7% (active)	-86.7% (active)	-54.4% (active)	-84.3% (active)	-73.3% (active)	-83.2% (active)	-82.3% (active)	-83.1% (active)
CC(NC(N)=S)c1ccccc1 (stereo not given)	110%	101%	97.8%	85.6%	101%	106%	102%	98%	107%
COc1cc(-c2nc3nc4sc(C)c(C)c4c(=O)n3[nH]2)cc(OC)c1OC	94.1%	112%	93%	74.2%	92.9%	70.8%	61.4%	87.9%	94.2%
CCOC(=O)Nc1cc(-c2ccc(C)c(NS(C)(=O)=O)c2)nn2c(C)nnc12	18%	35%	2.04% (active)	14.1%	28.5%	-10.2% (active)	-11.8% (active)	35.5%	3.41% (active)
